This note sets out measurements from PubChem BioAssay.

Activity calls are given as the source filed them.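 Rule for the calls, unless noted: active = normalized viability below 100% at a tested concentration; inactive = the rest.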

Assay [1] in a line: Wnt pathway potentiators raising nuclear beta-catenin – imaging, WNT3A-conditioned medium, mouse C2C12, NPC library, primary screen (AID 1117326; in the data active = nuclear beta-catenin stimulation mostly above about 4.2%, no sharp cut-off; inactive = mostly below about 10%). Particulars: stronger effect = higher value.
Assay [2] is described as follows: stimulators of insulin release from INS-1E, primary screen, cell-based, 5 mM glucose, NPC library (AID 1117329;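 active = compound raises insulin release from rat beta cells at 5 mM glucose, no numeric limit stated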). Particulars: rat INS-1E insulin secretion, at 10 µM, stronger effect = higher value.
Assay [3] in a line: growth inhibition of GSK3B-pretreated HCT116 cells – cell-based, CellTiter-Glo, 0.2 to 20 µM (AID 1117336;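 active = compounds lowering colon cancer cell viability after pretreatment blocking the GSK3B kinase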). Particulars: HCT116 viability after GSK3B inhibitor, at 20 µM, stronger effect = higher value. For orientation: ATP-based viability assays read luminescence as a measure of living cells.
Assay [4] is described as follows: inhibition of endothelial tube formation, primary screen, imaging, VEGF stimulated, CD31 staining, tube area, NPC library (AID 1117340;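 active = compound that reduces growth-factor-driven endothelial tube area in a mixed cell culture, no cutoff stated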). Particulars: VEGF-stimulated ADSC/ECFC co-culture, at 10 µM, stronger effect = higher value.
The nature of assay [5]: GLP1 release stimulators, primary, NCI-H716, NPC library (AID 1117341;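 active = compound raises GLP1 secretion from the human gut endocrine cells, with no numeric limit stated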). Particulars: NCI-H716 cells, at 10 µM, stronger effect = higher value.
Assay [6] in a line: HCT116 colon cancer cell growth inhibition, primary screen, CellTiter-Glo luminescence, NPC library (AID 1117342;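 active = compounds that lower survival of HCT116 colon cancer cells in the luminescence readout, no numeric limit stated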). Particulars: at 20 µM (top of the series).
Assay [7] in a line: reduced SW480 viability measured with CellTiter-Glo, NPC library, primary (AID 1117343;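 active = compounds that lower viability of the colon cancer cells in the luminescence readout, with no numeric limit stated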). Particulars: CellTiter-Glo luminescence; at 20 µM (top of the series) unless noted.
Assay [8] is described as follows: NPC library primary testing for decreased DLD-1 cell viability via CellTiter-Glo (AID 1117346;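 active = compounds that lower survival of DLD-1 colon cancer cells in the luminescence readout, no cutoff given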). Conditions: DLD-1 viability, CellTiter-Glo luminescence; at 20 µM (top of the series).
Assay [9] in a line: drug combination growth inhibition, ovarian cancer – cell-based, oncology-focused library, rucaparib conditional, profiling panel (AID 1508598). Conditions: patient-derived ovarian cancer cells, CellTiter-Glo viability, 144 h, stronger effect = lower value.
A short description of assay [10]: MELAS cybrid and Rieske KO viability enhancers – cell-based, MELAS cybrids, Rieske KO mouse fibroblasts, CellTiter-Glo, primary screen (AID 1508586;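 active = mean z-score across replicates of 1.96 or higher in either the MELAS or the Rieske mutant cell line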;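 note: z relative to plate mean and SD of compound and empty wells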). Particulars: low glucose.
Assay [11] in a line: blockers of cellular phospholipid synthesis – cell-based, LOPAC library, screen 4, primary screen (AID 1347384; call rule not given here). Conditions: animal cells, phospholipid biosynthesis inhibition screen; at 10 µM.
The target of assay [12] is NAD(+) hydrolase SARM1 (Homo sapiens) (UniProt Q6SZW1). In words: blocking NAD cleavage by SARM1 SAM-TIR – cell lysate, NAD-Glo luminescence (AID 1508614;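 active = compound whose remaining NAD level is above about 45 nM, limit read from the data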;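 note: higher remaining NAD means stronger inhibition of SARM1 NADase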). Conditions: SAM-TIR HEK293T lysate NADase, at 1 µM, stronger effect = higher value.
NAD(+) hydrolase SARM1 (Homo sapiens), sequence (Q6SZW1 whole entry, looked up): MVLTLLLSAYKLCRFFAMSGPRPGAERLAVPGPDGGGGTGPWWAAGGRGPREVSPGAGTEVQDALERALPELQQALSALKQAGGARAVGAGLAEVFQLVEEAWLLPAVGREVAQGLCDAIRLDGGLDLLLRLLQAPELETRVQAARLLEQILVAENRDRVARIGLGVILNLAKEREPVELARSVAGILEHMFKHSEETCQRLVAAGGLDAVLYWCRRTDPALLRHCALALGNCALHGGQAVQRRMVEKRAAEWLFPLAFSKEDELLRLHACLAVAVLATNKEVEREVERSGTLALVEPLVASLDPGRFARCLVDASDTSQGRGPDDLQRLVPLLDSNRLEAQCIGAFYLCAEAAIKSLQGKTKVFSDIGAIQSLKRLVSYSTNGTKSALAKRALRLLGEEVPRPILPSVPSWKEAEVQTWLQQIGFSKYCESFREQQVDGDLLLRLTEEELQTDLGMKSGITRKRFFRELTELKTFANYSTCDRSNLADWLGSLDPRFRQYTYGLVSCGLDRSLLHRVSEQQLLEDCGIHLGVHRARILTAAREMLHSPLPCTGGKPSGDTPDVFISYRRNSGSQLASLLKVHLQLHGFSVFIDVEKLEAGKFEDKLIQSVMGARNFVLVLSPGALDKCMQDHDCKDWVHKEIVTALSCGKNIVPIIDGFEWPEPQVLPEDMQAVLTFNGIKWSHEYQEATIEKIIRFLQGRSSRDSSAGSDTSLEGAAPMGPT

For `CN1CC[C@H](c2c(O)cc(O)c3c(=O)cc(-c4ccccc4Cl)oc23)[C@H](O)C1`, the nuclear beta-catenin stimulation was 72.1% (active) in [1] (at 10 µM) and 76.1% in assay [1] (stimulation, at 2 µM). Also, in assay [2], the insulin secretion stimulation is 2.75% (inactive). In addition, in assay [3], the viability decrease was 73.7% (active). Also, in assay [4], the tube area decrease is 110% (active). Also, in assay [5], the GLP1 secretion stimulation is 6.7% (inactive). In assay [6], the inhibition of viability was 54.4% (active). Besides, the viability decrease (inhibition) in assay [7] is 62.3% (active); in assay [8], 78.5% (active). The viability in assay [9] (at 0.000305 µM, OCI-C5x cells, with rucaparib 10 µM, 100% = cells with rucaparib alone) is 109% (inactive); in assay [9] (at 0.000305 µM, OCI-C5x cells, without rucaparib), 112% (inactive); in [9] (at 0.000305 µM, OCI-P5x cells, with rucaparib 20 µM, 100% = cells with rucaparib alone), 56.8% (active); in assay [9] (at 0.000305 µM, OCI-P5x cells, without rucaparib), 15.2% (active); in assay [9] (at 0.00122 µM, OCI-C5x cells, with rucaparib 10 µM, 100% = cells with rucaparib alone) it was 93.2% (active); in assay [9] (at 0.00122 µM, OCI-C5x cells, without rucaparib) it was 107% (inactive). The viability in assay [9] (at 0.00122 µM, OCI-P5x cells, with rucaparib 20 µM, 100% = cells with rucaparib alone) is 62% (active); in [9] (at 0.00122 µM, OCI-P5x cells, without rucaparib) it was 15.8% (active); in assay [9] (at 0.00488 µM, OCI-C5x cells, with rucaparib 10 µM, 100% = cells with rucaparib alone) it was 92.5% (active); in assay [9] (at 0.00488 µM, OCI-C5x cells, without rucaparib), 109% (inactive); in assay [9] (at 0.00488 µM, OCI-P5x cells, with rucaparib 20 µM, 100% = cells with rucaparib alone), 97.7% (active); in assay [9] (at 0.00488 µM, OCI-P5x cells, without rucaparib) it was 103% (inactive). The viability in assay [9] (at 0.0195 µM, OCI-C5x cells, with rucaparib 10 µM, 100% = cells with rucaparib alone) was 66% (active); in [9] (at 0.0195 µM, OCI-C5x cells, without rucaparib) it was 80% (active); in assay [9] (at 0.0195 µM, OCI-P5x cells, with rucaparib 20 µM, 100% = cells with rucaparib alone) it was 67.9% (active); in assay [9] (at 0.0195 µM, OCI-P5x cells, without rucaparib), 70.9% (active); in assay [9] (at 0.0781 µM, OCI-C5x cells, with rucaparib 10 µM, 100% = cells with rucaparib alone), 28.7% (active); in assay [9] (at 0.0781 µM, OCI-C5x cells, without rucaparib), 22.9% (active). Also, the viability in [9] (at 0.0781 µM, OCI-P5x cells, with rucaparib 20 µM, 100% = cells with rucaparib alone) was 35.2% (active); in [9] (at 0.0781 µM, OCI-P5x cells, without rucaparib) it was 23.5% (active); in [9] (at 0.313 µM, OCI-C5x cells, with rucaparib 10 µM, 100% = cells with rucaparib alone), 12% (active); in assay [9] (at 0.313 µM, OCI-C5x cells, without rucaparib) it was 10.8% (active); in assay [9] (at 0.313 µM, OCI-P5x cells, with rucaparib 20 µM, 100% = cells with rucaparib alone), 21% (active); in assay [9] (at 0.313 µM, OCI-P5x cells, without rucaparib), 12.5% (active). The viability is 10.1% (active) in [9] (at 1.25 µM, OCI-C5x cells, with rucaparib 10 µM, 100% = cells with rucaparib alone); 10.5% (active) in assay [9] (at 1.25 µM, OCI-C5x cells, without rucaparib); 16.2% (active) in assay [9] (at 1.25 µM, OCI-P5x cells, with rucaparib 20 µM, 100% = cells with rucaparib alone); 13.2% (active) in assay [9] (at 1.25 µM, OCI-P5x cells, without rucaparib); 13.5% (active) in assay [9] (at 5 µM, OCI-C5x cells, with rucaparib 10 µM, 100% = cells with rucaparib alone); 11.4% (active) in assay [9] (at 5 µM, OCI-C5x cells, without rucaparib). For the same molecule, the viability in [9] (at 5 µM, OCI-P5x cells, with rucaparib 20 µM, 100% = cells with rucaparib alone) was 14.2% (active); in assay [9] (at 5 µM, OCI-P5x cells, without rucaparib), 10.5% (active).

Take `N#Cc1cc(NC(=O)C(=O)O)c(Cl)c(NC(=O)C(=O)O)c1`: the nuclear beta-catenin stimulation in assay [1] (at 10 µM) is 3.5% (inactive); in [1] (stimulation, at 2 µM) it was 1.2%. Moreover, the insulin secretion stimulation in assay [2] is 2.2% (inactive). Also, the viability decrease in assay [3] is -38.9% (inactive). The tube area decrease in [4] is -0.9% (inactive). Further, the GLP1 secretion stimulation in assay [5] is -0.9% (inactive). For the same molecule, the inhibition of viability in [6] is -4.9% (inactive). In addition, the viability decrease (inhibition) in assay [7] was 25.7% (inactive); in assay [8] it was -16.9% (inactive). Also, the z-score in [10] (MELAS cybrid survival, CellTiter-Glo 48 h, stronger effect = higher value) was -0.414 (inactive); in assay [10] (Rieske KO mouse fibroblast survival, CellTiter-Glo 72 h), -0.697.

Turning to `CCC1C(=O)OCC1Cc1cncn1C` (configuration not stated), the nuclear beta-catenin stimulation in assay [1] (at 10 µM) was 0.7% (inactive); in assay [1] (stimulation, at 2 µM), 20%. Further, the insulin secretion stimulation in assay [2] is 3.7% (inactive). Besides, in [3], the viability decrease is 2.7% (inactive). In addition, the tube area decrease in assay [4] is -1.1% (active). The GLP1 secretion stimulation in assay [5] was 1.2% (inactive). The inhibition of viability in assay [6] was 8.9% (inactive). In addition, the viability decrease (inhibition) was -14.8% (inactive) in assay [7] and -20.6% (inactive) in [8]. Moreover, the molecule was classed as inactive in [11].

With `CC[C@H](C)[C@H](N)C(=O)O`, the nuclear beta-catenin stimulation was 2.1% (inactive) in [1] (at 10 µM) and 4.3% in assay [1] (stimulation, at 2 µM). In addition, in assay [2], the insulin secretion stimulation was -0.7% (inactive). Also, the viability decrease in assay [3] was -17.5% (inactive). The tube area decrease in [4] is 27% (inactive). In addition, in [5], the GLP1 secretion stimulation is -0.4% (inactive). In assay [6], the inhibition of viability was -13.2% (inactive). Moreover, the viability decrease (inhibition) in assay [7] was 0.9% (inactive); in assay [8] it was -7.9% (inactive). Moreover, the remaining NAD in assay [12] was 10 nM (inactive).

By viability is commonly meant a read-out of living cells in per cent, often relative to untreated cells.
